High-throughput results deposited in PubChem BioAssay by The Scripps Research Institute Molecular Screening Center.
sPLA2-III inh – Blocks human group III sPLA2 activity; Q9NZ20; QFRET BODIPY PC-A2 liposome hydrolysis, fluorescence; inhibition, % at 12.2 µM; 370,000 tested, 0.56% active; AID 743126;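 active = inhibition above mean plus 3 SD of compounds lying within the high and low control bounds, cut at about 19% in these data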
proKLK7 act – proKLK7 (human) activation, primary screen. P49862. purified proKLK7, EDANS-DABCYL substrate fluorescence; 100% is mature enzyme control, 0% vehicle. activation, % at 7 µM. 370,000 tested, 0.9% active;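 active = activation above the mean of all tested compounds plus 3 SD, computed per campaign excluding outliers beyond control limits, cut at about 13% in these data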
PLC-gamma1 inh – inhibitors of human phospholipase C gamma1 | inhibition, % at 12.2 µM | P19174 | purified PLC-gamma1, fluorogenic substrate, fluorescence | 370,000 tested, 0.84% active; in the data active = inhibition above about 9.5%
ADAM10 inh – inhibits human ADAM10; recombinant ADAM10, EDANS/DABCYL FRET peptide cleavage, 3 h; 370,000 tested, 0.62% active; AID 720582; O14672; inhibition, % at 7 µM;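 active = inhibition above a per-campaign cutoff equal to the mean of compounds falling between control-based bounds plus 3 SD, cut at about 20% in these data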
Target sequence (O14672 214-748 limits assumed): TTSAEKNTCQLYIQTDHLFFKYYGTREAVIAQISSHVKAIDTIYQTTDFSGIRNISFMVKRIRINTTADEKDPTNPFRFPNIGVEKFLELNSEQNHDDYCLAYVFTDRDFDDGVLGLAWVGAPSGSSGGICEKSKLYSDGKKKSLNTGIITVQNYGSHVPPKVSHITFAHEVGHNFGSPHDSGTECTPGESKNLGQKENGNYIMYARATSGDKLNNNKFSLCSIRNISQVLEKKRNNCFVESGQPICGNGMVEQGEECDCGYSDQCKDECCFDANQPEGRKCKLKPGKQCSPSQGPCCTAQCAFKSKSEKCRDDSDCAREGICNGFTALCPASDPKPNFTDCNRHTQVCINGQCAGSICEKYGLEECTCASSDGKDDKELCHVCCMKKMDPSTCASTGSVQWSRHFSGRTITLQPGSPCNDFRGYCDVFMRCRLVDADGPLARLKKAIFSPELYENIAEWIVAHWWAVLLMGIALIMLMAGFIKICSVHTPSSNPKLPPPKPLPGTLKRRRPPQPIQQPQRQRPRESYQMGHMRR
ADAM17 inh – inhibitors of human ADAM17; recombinant ADAM17, EDANS/DABCYL FRET peptide cleavage; inhibition, % at 6.95 µM; 370,000 tested, 0.83% active;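 active = inhibition above the mean of compounds lying between control limits plus 3 SD, set per campaign, cut at about 8.5% in these data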
PLC-beta3 inh – PLC-beta3 (human) inhibition, primary screen | Purified PLC-beta3, fluorogenic substrate, fluorescence | AID 720704 | inhibition, % at 12.2 µM | Q01970 | 370,000 tested, 0.18% active; in the data active = inhibition above about 11%
ADAM10 confirm – human ADAM10 inhibition, confirmation. shares compounds with ADAM10 inh. ADAM10 QFRET peptide cleavage, EDANS fluorescence. inhibition, % at 6.95 µM. 2,100 tested, 1% active. AID 743208;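 active = inhibition above about 20% chosen separately for each screening run, limit read from the data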
ADAM17 counter – ADAM17 inhibition, counter-screen for ADAM10 exosite hits; inhibition, % at 6.95 µM; 2,100 tested, 0.5% active; ADAM17 QFRET peptide cleavage, EDANS fluorescence; shares compounds with ADAM10 inh;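 active = mean triplicate inhibition above the solvent-only control wells' mean plus 3 SD, cut at about 12% in these data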
ADAM10 counter – ADAM10 inhibition, counter-screen for ADAM17 exosite hits | inhibition, % at 6.95 µM | recombinant ADAM10, EDANS/DABCYL FRET peptide cleavage, 3 h | 2,900 tested, 47% active | AID 743256 | shares compounds with ADAM17 inh;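 active = mean inhibition over the triplicate runs exceeds the activity threshold set in the earlier primary screen, cut at about 20% in these data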
ADAM17 confirm – confirmation of inhibitors of human ADAM17; shares compounds with ADAM17 inh; 2,900 tested, 65% active; inhibition, % at 6.95 µM; recombinant ADAM17, EDANS/DABCYL QFRET peptide cleavage; AID 743257;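 active = mean inhibition across replicates above the hit cutoff set in the primary screen, cut at about 8.5% in these data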
A number is an active result; - = inactive; . = no result given. Hits are enriched below; roughly 3.4% of the tested compounds scored in any of these assays.

SMILES	sPLA2-III inh	proKLK7 act	PLC-gamma1 inh	ADAM10 inh	ADAM17 inh	PLC-beta3 inh	ADAM10 confirm	ADAM17 counter	ADAM10 counter	ADAM17 confirm
O=C(Nc1ccc(Cl)c(S(=O)(=O)N2CCCCC2)c1)c1ccncc1	-	-	-	-	-	-	.	.	.	.
CC(COc1ccc(C(F)(F)F)cc1)CN1CCC(C(O)(c2ccccc2)c2ccccc2)CC1 (configuration not stated)	-	-	-	-	-	-	.	.	.	.
COc1ccc(C(=O)CC(Nc2ccc([N+](=O)[O-])cc2)c2ccc(Cl)cc2)cc1 (configuration not stated)	-	-	-	22.0	12.7	-	-	-	38.3	17.7
COc1ccc(-n2c(COc3ccc(Cl)cc3)nnc2SCC(=O)Nc2ccc3c(c2)OCO3)cc1	-	-	-	-	-	-	.	.	.	.
CCCCN1CCS(=O)(=O)N(Cc2ccc(Cl)cc2)C(C(=O)OC)C1 (configuration not stated)	-	-	-	-	-	-	.	.	.	.
C[C@@H]1[C@@H](c2ccccc2)c2cc3ccccc3nc2-c2nc3ccccc3cc2[C@@H]1C(=O)N1CCCC1	-	-	-	-	-	-	.	.	.	.
CN(Cc1ccccc1)C(=O)OCc1cn(Cc2cccc(C(F)(F)F)c2)nn1	-	-	-	-	-	-	.	.	.	.
CCOC1=C2[C@@H](CN(S(=O)(=O)c3ccc(C)cc3)[C@H]2c2cccc3ccccc23)[C@H]2C(=O)N(Cc3ccccc3)C(=O)[C@H]2C1	-	-	-	25.0	8.8	-	-	-	21.2	14.1
COc1ccc(NC(=S)NC(NC(=O)c2ccc(Cl)cc2Cl)C(Cl)(Cl)Cl)c([N+](=O)[O-])c1 (configuration not stated)	-	-	-	22	8.8	-	-	-	31	17
O=C(CSc1nnc(-c2ccc(Cl)cc2)n1-c1ccccc1)NN=Cc1c[nH]c2ccccc12	-	-	-	29.5	15.8	-	-	-	42.4	18.1
C[C@@H](CO)N(CCc1cn(Cc2ccccc2)nn1)S(=O)(=O)c1ccccc1Br	-	-	-	-	-	-	.	.	.	.
COc1ccc(NC(=O)Nc2ccc3c(c2)C(=O)N([C@@H](C)CO)C[C@@H](C)[C@@H](CN(C)S(=O)(=O)c2cccs2)O3)cc1	-	-	-	21	8.8	-	-	-	-	12
O=C(NC(Cc1c[nH]c2ccccc12)C(=O)Nc1ccc(OC(F)(F)F)cc1)c1cccs1 (configuration not stated)	-	-	-	25.4	11.6	-	-	-	58.7	29.5
O=C(Cc1c(Sc2ccccc2)c2ccccc2n1Cc1ccccc1)NCCO	-	-	-	30.1	14.1	-	-	-	-	9.1
Cc1ccccc1N=C1NC(=O)/C(=C/c2cccn2C)S1	-	-	-	27.4	9.9	-	-	-	-	12.6
CC(C)C[C@@H]1COc2cc(F)ccc2S(=O)(=O)N1C	-	-	-	-	-	-	.	.	.	.
CCn1c(SCC(=O)NN=Cc2cc(OC)ccc2OC)nnc1-c1ccc(OC)cc1	-	-	-	-	-	-	.	.	.	.
CCCCCCCCOC(=O)C1=C(C)Nc2nnnn2C1c1cccs1 (configuration not stated)	-	-	-	20.3	10.2	-	-	-	20.7	-
NS(=O)(=O)c1cccc(NC(=O)CCC(=O)c2cccs2)c1	-	-	-	-	-	-	.	.	.	.
Oc1ccc2ccccc2c1C=Nn1c(-c2n[nH]c3c2CCC3)n[nH]c1=S	-	-	-	-	-	-	.	.	.	.
CC(C)C[C@@H]1COc2cccc(F)c2S(=O)(=O)N1C	-	-	-	-	-	-	.	.	.	.
Cc1ccc(NC(=O)c2cc(S(=O)(=O)Nc3ccc(C)cc3)cs2)cc1	-	-	-	26.7	10.1	-	-	-	45.3	18.8
Cc1nc2c3cc(F)ccc3n(Cc3ccccc3)c2s1	-	-	-	-	-	-	.	.	.	.
CC(O)(c1cccc(F)c1)c1nc(-c2cccc(C(F)(F)F)c2)cs1 (configuration not stated)	-	-	-	23	11	-	-	-	45	28
CCOC(=O)C1C[C@@H](O)C=CC1=O (some centres not stated)	-	.	-	-	-	-	.	.	.	.
SMILES	sPLA2-III inh	proKLK7 act	PLC-gamma1 inh	ADAM10 inh	ADAM17 inh	PLC-beta3 inh	ADAM10 confirm	ADAM17 counter	ADAM10 counter	ADAM17 confirm
CC(COc1cccc(Cl)c1)CN1CCC(C(O)(c2ccccc2)c2ccccc2)CC1 (configuration not stated)	-	-	-	-	-	-	.	.	.	.
O=C(Nc1cccc(S(=O)(=O)Nc2ccc(Cl)cc2)c1)c1cc2c(s1)CCCC2	-	-	-	27	15	-	-	-	45	27
Cc1sc2ncnc(N3CCC(C(=O)N(C)CC(=O)Nc4ccc(Cl)c(C(F)(F)F)c4)CC3)c2c1C	-	-	-	22.7	11.6	-	-	-	47.8	25.0
Cc1cc(NC(=O)CS(=O)(=O)c2cn(Cc3cccc(Cl)c3)c3ccccc23)no1	-	-	-	20.1	10.7	-	-	-	-	-
Cc1ccc(CN2CCCCC(NC(=O)Nc3cccc(F)c3)C2=O)cc1 (configuration not stated)	-	-	-	-	-	-	.	.	.	.
COc1ccc(C2C3C(=O)N(Cc4ccccc4)C(=O)C3ON2c2ccccc2)c(OC)c1OC (configuration not stated)	-	-	-	21.0	10.7	-	-	-	31.8	16.7
Cc1ccc(N(CC(O)CON=C2c3ccccc3-c3ccccc32)S(C)(=O)=O)cc1 (configuration not stated)	-	-	-	21.5	12.4	-	-	-	21.5	14.2
OC(c1ccccc1)(c1nc(-c2cccc(C(F)(F)F)c2)cs1)C(F)(F)F (configuration not stated)	-	-	-	26	14	-	-	-	35	19
O=C(c1cc(Cl)cc(Cl)c1)N1CC[C@H]2[C@H](CCCN2Cc2ccccc2)C1	-	-	-	-	-	-	.	.	.	.
C[C@H](O)[C@@H]1C(=O)N2CCc3c([nH]c4c(-c5ccc6c(c5)OCO6)cccc34)[C@@H]2C[C@@H]1N(C)C(=O)OCc1ccccc1	-	-	-	-	-	-	.	.	.	.
COc1ccc([C@@H]2[C@@H]3C(=O)N(C(C)(C)C)C(=O)[C@@H]3[C@]3(CC(C)C)C(=O)N(c4cccc(Br)c4)C(=O)N23)cc1	-	-	-	26.7	10.1	-	-	-	23.2	15.6
CC(O)(c1ccc(F)c(F)c1)c1nc(-c2cccc(C(F)(F)F)c2)cs1 (configuration not stated)	-	-	-	26	11	-	-	-	33	17
CSCCCNC(=O)C1CCN(S(=O)(=O)c2ccc3[nH]c(=O)oc3c2)CC1	-	-	-	-	-	-	.	.	.	.
O=C(Nc1ccc(Nc2ccccc2)cc1)C(Cl)(Cl)Cl	-	-	-	26	9.8	-	-	-	-	-
